According to PubChem BioAssay AID488890 (Southern Research Specialized Biocontainment Screening …, 2010):
Values joined by “and” are separate entries in the source; they are usually repeats but may differ in a detail not shown here. Equal entries are not always repeated. Screen size: about 320,000 compounds; about 1,300 (0.41%) were called active. Roughly 3% stayed inconclusive and do not appear here. The rule behind the calls is not given here. These entries were drawn from the full list. Entries with a potency or affinity are not part of this list.

experiment: growth inhibition of non-replicating M. tuberculosis (AID 488890); settings: Mycobacterium tuberculosis non-replicating, at 25 µM, stronger effect = higher value;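 note: plate controls were DMSO cells for no effect and high antibiotic wells for full effect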

SMILES | inhibition
CN(C)C(=O)c1cccn1-c1ncc(C(F)(F)F)cc1Cl | -7.62%
O=c1c2ccccc2nc(-c2ccccc2)n1-c1ccccc1O | 49.7%
COc1ccccc1-n1c(-c2ccccc2Br)nc2ccccc2c1=O | 5.34%
O=C(CCC(=O)N1CCN(c2ccc(F)cc2)CC1)c1ccc(Cl)cc1 | 37.7%
Cc1c(Cl)cccc1NC(=O)C1CCCN(S(C)(=O)=O)C1 (centres undefined) | 1.51%
Cc1ccc(S(=O)(=O)N2CCCCC2)cc1NC(=O)COC(=O)C1=COCCO1 | -3.36%
CC(=O)c1c(O)cc(C(C)C)n(-c2ccccc2)c1=O | 6.76%
C=CCNC(=O)N[C@@H](CCSC)C(=O)OC | -9.43%
O=C(COC(=O)c1n[nH]c2ccccc12)NCCc1ccc(Cl)cc1 | 18.4%
CCCn1c(CNc2ccc(Br)cc2)nc2ccccc21 | 66.1%
Cc1ccccc1NCc1nc2ccccc2n1C | 34.2%
CCCn1c(CNC(=O)Cc2ccccc2)nc2ccccc21 | -2.66%
Cn1c(CNc2ccc(O)cc2)nc2ccccc21 | 73.1%
COc1ccc(S(=O)(=O)N2CCC(C(=O)N3CCCCC3)CC2)cc1 | -4.95%
O=C(CNC(=O)c1cccs1)NCC(=O)OCc1ccccc1Br | 20.5%
Cc1ccc(S(=O)(=O)Nc2ccc(F)cc2)cc1C(=O)N1CCOCC1 | -12.4%
COC(=O)c1cnn(-c2nc(OC)cc(OC)n2)c1C | -11.5%
COc1cc(OC)nc(-n2ncc(OC)c(Br)c2=O)n1 | -12%
COc1cc(C(=O)ON=C2C3CC4CC(C3)CC2C4)cc(OC)c1OC | 46.9%
COc1ccc(-c2nc(CSCC(=O)N3CCN(C(=O)c4ccco4)CC3)c(C)o2)cc1OC | -16.5%
CCOC(=O)C1(CCOc2ccccc2)CCN(C(=O)CCSC)CC1 | 10.9%
O=C(CCN1C(=O)/C(=C\c2ccccc2Cl)SC1=S)N1CCN(c2ccccc2)CC1 | 73.2%
COc1cccc(/C=C2\SC(=S)N(CCCC(=O)N3CCCCC3)C2=O)c1 | 79%
CN1CCN(C(=O)CCN2C(=O)/C(=C/c3ccccc3Cl)SC2=S)CC1 | 18.9%
COc1cccc(/C=C2/SC(=S)N(CCC(=O)N3CCOCC3)C2=O)c1 | 46.5%
O=C(c1ccco1)N1CCN(C(=O)c2ccc(COc3ccc(Cl)cc3Cl)o2)CC1 | 11.7%
CS(=O)(=O)c1ccc2nc(NC(=O)CN3C(=O)C4CC=CCC4C3=O)sc2c1 (centres undefined) | -9.69%

SMILES | inhibition
COC(=O)c1ccc(N2NC(=O)/C(=C/c3cc(OC)c(OC)c(OC)c3)C2=O)cc1 | 13.4%
C=CCn1c(O)c(N=NC(=O)c2ccc3c(c2)OCO3)c2ccccc21 | 11.7%
Cc1cc(C)n2nc(CNS(=O)(=O)c3ccc(CC(C)C)cc3)nc2n1 | 7.85%
O=C(NC1CC1)C1CC(=O)N(C2CCCCC2)C1 (centres undefined) | -5.51%
CC(NC(=O)CSc1nnc(-c2cc3cc(Cl)ccc3o2)n1C)c1ccccc1 (centres undefined) | 16.7%
CNC(C)C#Cc1ccc2oc3cccc(OC)c3c(=O)c2c1 (centres undefined) | 57.7%
CNC(C)C#Cc1ccc2c(=O)c3c(OC)cccc3oc2c1 (centres undefined) | 42.6%
CCOc1ccc(S(=O)(=O)N2CCC(C(=O)N3CCCCCC3)CC2)cc1C | 21.6%
O=[N+]([O-])c1ccc(N2CCCCC2)cc1SCCO | 7.65%
CC(C)NC(=O)c1ccc(CN2CCc3ccccc3C2)cc1 | -40%
CC(=O)Nc1ccc(NC(=O)c2ccc(CN3CCc4ccccc4C3)cc2)cc1 | 28.5%
CCOC(=O)C1=C(C)Nc2sc(C(=O)c3ccc(OC)cc3)c(N)c2C1c1ccc(C(=O)OC)cc1 (centres undefined) | 26.4%
CCCCCC(=O)NC(=S)Nc1cccc(-c2nc3ncccc3o2)c1 | -12.6%
COC(=O)c1ccc(C)c(NC(=O)CSc2nc3[nH]c(=O)cc(O)c3s2)c1 | 11.9%
COc1cccc(C(=O)OCC(=O)N2CCc3ccccc3C2)c1 | 43.9%
Nc1ccc(C(=O)OCC(=O)N2CCc3ccccc3C2)cc1[N+](=O)[O-] | 39%
COc1cccc(-c2nc(-c3ccccc3)c(-c3ccccc3)[nH]2)c1OCC(=O)O | 4.59%
O=[N+]([O-])c1cc(C(F)(F)F)ccc1NC1CCN(Cc2ccccc2)CC1 | 52.5%
FC(F)Sc1ccc(-n2c(-c3ccc(Cl)cc3)c[n+]3c2CCC3)cc1 | -0.67%
CCOc1ccc(C(=O)NCc2ccncc2)cc1OCC | -10.7%
NS(=O)(=O)c1ccc(OC(=O)CNC(=O)OCc2ccccc2)cc1 | 6.9%
Cc1ccc(S(=O)(=O)N2CCN(C(=O)c3c(-c4ccccc4)noc3C)CC2)cc1C | 8.79%
O=C(O)COc1ccc(Br)cc1CP(=O)(c1ccccc1)c1ccccc1 | -5.1%
CCOC(=O)c1c(C)nn(-c2ncccc2NC(=O)NC(C)C)c1C | -15.3%
Cc1ccc(-c2cn(-c3ccccc3)c3[n+]2CCCS3)cc1 | 9.74% and -19.1%
c1ccc(-c2cn(-c3ccccc3)c3[n+]2CCCS3)cc1 | -2.11%
CCn1cc(C(=O)NC(=S)Nc2ccccc2[N+](=O)[O-])cn1 | 26.2%
